The results in this text go back to ChEMBL document CHEMBL1961873, “Compounds: GSK PKIS; Assays: Nanosyn kinase panel” (2012).

The target of test [1] is Leukocyte tyrosine kinase receptor (Homo sapiens) (UniProt P29376). The settings on record: at 1 µM.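 Also: each value is the mean inhibition of LTK.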
The target of test [2] is Tyrosine-protein kinase Lyn (Homo sapiens) (UniProt P07948). The settings on record: at 0.1 µM.
Test [3] shares this target. The settings on record: at 1 µM.
For test [4] the target is unchanged. The settings on record: at 0.1 µM. This is another data set of the same source.
The target is the same in test [5]. The settings on record: at 1 µM. The source holds these as a separate data set.
The target in test [6] is T1, Tyrosine-protein kinase Mer (Homo sapiens) (UniProt Q12866).
T1 sequence (whole entry): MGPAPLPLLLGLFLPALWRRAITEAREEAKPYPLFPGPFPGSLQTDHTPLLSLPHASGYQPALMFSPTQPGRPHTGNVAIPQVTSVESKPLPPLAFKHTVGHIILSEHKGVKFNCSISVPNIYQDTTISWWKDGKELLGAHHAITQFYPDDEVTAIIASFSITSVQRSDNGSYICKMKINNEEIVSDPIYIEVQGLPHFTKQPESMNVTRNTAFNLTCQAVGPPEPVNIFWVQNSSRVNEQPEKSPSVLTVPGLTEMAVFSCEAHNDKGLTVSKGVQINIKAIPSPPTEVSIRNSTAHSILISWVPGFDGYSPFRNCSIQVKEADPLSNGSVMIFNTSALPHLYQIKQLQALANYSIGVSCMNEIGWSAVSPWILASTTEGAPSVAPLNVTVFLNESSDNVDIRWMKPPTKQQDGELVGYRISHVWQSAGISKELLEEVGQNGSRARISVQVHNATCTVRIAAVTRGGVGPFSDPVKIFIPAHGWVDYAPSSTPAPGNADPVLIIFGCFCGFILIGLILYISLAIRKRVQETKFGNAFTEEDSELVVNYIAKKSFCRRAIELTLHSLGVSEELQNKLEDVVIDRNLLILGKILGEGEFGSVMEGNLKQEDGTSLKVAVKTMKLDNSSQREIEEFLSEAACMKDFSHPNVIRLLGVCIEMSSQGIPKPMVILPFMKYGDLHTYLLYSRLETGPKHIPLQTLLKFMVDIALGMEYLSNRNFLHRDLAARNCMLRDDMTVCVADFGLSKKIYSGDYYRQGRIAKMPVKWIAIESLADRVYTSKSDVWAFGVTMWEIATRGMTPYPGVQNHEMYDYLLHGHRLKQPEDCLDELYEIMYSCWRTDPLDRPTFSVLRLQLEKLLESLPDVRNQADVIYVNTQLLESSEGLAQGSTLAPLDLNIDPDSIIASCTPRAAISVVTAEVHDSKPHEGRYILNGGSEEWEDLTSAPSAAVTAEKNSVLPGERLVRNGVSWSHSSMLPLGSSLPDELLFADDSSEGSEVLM
The settings on record: at 0.1 µM.

The target of test [7] is T1, Tyrosine-protein kinase Mer (Homo sapiens). The settings on record: at 1 µM.
Test [8] has as its target Hepatocyte growth factor receptor (Homo sapiens) (UniProt P08581). The settings on record: at 0.1 µM.
Test [9] has the same target. Conditions: at 1 µM.
Test [10] concerns the target T2, Muscle, skeletal receptor tyrosine-protein kinase (Homo sapiens) (UniProt O15146).
T2 sequence (whole entry): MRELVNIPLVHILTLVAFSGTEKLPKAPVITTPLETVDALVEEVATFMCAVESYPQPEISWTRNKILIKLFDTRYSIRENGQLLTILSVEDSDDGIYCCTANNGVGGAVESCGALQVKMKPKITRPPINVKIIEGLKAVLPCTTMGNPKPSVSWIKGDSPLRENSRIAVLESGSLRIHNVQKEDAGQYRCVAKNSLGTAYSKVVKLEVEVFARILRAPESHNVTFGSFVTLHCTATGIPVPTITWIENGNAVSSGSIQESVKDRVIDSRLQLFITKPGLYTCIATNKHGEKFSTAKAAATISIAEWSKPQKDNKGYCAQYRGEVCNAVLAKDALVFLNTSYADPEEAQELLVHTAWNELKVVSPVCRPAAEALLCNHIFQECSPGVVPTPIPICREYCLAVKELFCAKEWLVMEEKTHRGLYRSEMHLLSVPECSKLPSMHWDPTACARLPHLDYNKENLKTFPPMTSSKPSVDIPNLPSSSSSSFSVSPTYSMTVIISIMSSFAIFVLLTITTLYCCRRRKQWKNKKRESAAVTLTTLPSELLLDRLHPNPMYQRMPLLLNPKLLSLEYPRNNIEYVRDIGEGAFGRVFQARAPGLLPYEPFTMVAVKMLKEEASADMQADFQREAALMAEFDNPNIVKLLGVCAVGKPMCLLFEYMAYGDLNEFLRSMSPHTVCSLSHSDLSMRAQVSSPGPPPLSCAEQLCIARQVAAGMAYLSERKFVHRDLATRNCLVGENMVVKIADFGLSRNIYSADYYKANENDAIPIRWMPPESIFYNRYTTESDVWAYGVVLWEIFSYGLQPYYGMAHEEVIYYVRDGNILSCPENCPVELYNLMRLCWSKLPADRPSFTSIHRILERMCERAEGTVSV
Conditions: at 0.1 µM.

For test [11], the target named is T2, Muscle, skeletal receptor tyrosine-protein kinase (Homo sapiens). Conditions: at 1 µM.
Test [12] addresses Platelet-derived growth factor receptor alpha (Homo sapiens) (UniProt P16234). The settings on record: at 0.1 µM.
Test [13] shares this target. The settings on record: at 1 µM.
Test [14] has as its system Platelet-derived growth factor receptor alpha (Homo sapiens), P16234 [D842V]. Conditions: at 0.1 µM.
The test system is the same in test [15]. The settings on record: at 1 µM.
Test [16] has as its system Platelet-derived growth factor receptor alpha (Homo sapiens), P16234 [T674I]. The settings on record: at 0.1 µM.
Test [17] shares this test system. Conditions: at 1 µM.
Test [18] has as its system Platelet-derived growth factor receptor alpha (Homo sapiens), P16234 [V561D]. The settings on record: at 0.1 µM.
Test [19] shares this test system. Conditions: at 1 µM.
The target in test [20] is Platelet-derived growth factor receptor beta (Homo sapiens) (UniProt P09619). Conditions: at 0.1 µM.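 Also: reported value is the mean percent inhibition of the kinase.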
Sequence of Platelet-derived growth factor receptor beta (Homo sapiens) (P09619 whole entry): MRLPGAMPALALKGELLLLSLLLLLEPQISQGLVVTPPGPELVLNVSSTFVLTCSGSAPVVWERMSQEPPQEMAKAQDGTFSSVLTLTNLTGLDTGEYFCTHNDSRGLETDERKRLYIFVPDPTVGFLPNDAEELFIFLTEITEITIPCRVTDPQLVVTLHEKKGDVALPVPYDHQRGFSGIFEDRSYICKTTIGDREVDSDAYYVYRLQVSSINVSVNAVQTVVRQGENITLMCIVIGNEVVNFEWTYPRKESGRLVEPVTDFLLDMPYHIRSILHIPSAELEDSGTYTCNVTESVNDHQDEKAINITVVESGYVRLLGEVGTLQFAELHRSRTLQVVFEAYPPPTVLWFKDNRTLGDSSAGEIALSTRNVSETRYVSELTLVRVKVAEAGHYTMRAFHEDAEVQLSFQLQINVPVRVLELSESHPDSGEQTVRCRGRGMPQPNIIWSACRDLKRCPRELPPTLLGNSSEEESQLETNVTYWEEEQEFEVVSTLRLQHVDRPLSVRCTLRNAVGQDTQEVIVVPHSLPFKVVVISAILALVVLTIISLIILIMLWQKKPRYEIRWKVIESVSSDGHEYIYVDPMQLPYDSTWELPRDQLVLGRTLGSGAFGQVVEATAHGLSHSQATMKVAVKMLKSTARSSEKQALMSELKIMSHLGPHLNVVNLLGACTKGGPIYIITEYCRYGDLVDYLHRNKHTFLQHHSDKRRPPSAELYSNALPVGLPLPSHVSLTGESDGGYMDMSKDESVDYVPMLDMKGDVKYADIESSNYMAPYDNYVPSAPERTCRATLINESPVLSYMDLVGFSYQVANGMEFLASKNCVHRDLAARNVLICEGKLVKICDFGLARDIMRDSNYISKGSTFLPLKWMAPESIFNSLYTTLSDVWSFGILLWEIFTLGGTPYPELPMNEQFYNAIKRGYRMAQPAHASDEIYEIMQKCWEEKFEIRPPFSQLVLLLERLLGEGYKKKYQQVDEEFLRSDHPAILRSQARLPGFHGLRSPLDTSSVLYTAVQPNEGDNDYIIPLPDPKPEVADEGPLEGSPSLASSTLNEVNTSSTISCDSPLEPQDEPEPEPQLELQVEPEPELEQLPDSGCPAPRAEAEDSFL

Sequence of Hepatocyte growth factor receptor (Homo sapiens) (P08581 whole entry): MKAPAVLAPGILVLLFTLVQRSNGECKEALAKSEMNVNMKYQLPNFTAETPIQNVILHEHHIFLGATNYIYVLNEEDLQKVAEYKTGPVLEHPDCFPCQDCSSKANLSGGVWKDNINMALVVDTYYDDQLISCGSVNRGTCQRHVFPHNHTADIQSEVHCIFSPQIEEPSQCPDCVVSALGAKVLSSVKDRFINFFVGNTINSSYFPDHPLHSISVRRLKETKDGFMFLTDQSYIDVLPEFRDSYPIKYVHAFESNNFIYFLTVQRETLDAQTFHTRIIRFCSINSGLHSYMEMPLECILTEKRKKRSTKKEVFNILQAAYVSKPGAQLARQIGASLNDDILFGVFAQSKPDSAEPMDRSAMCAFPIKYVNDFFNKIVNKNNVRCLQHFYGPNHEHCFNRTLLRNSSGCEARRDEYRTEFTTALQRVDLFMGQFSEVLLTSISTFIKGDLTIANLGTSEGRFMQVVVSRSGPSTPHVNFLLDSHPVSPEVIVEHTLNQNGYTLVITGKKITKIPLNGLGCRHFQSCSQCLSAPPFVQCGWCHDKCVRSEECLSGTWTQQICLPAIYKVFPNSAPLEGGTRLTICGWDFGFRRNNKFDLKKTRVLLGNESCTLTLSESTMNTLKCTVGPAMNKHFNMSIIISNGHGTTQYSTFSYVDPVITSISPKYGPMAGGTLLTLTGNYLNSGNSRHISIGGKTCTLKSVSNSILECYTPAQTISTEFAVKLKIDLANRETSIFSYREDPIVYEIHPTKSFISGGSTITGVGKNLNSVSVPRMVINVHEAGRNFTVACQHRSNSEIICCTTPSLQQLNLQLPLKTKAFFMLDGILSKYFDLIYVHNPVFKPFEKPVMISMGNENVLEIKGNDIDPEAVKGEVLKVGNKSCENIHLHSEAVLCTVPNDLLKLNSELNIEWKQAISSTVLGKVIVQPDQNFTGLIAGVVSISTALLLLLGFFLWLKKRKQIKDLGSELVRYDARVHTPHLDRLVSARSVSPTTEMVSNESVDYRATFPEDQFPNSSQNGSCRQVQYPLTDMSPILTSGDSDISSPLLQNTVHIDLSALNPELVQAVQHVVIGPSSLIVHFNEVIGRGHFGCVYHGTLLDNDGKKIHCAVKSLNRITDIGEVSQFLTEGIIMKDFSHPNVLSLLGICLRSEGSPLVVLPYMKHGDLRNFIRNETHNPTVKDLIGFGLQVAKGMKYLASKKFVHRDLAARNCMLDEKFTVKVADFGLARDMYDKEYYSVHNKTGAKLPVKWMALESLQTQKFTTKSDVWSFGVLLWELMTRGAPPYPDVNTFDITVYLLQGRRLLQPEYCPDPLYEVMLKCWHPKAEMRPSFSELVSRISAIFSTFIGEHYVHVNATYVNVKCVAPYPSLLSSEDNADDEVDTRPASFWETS
Sequence of Leukocyte tyrosine kinase receptor (Homo sapiens) (P29376 whole entry): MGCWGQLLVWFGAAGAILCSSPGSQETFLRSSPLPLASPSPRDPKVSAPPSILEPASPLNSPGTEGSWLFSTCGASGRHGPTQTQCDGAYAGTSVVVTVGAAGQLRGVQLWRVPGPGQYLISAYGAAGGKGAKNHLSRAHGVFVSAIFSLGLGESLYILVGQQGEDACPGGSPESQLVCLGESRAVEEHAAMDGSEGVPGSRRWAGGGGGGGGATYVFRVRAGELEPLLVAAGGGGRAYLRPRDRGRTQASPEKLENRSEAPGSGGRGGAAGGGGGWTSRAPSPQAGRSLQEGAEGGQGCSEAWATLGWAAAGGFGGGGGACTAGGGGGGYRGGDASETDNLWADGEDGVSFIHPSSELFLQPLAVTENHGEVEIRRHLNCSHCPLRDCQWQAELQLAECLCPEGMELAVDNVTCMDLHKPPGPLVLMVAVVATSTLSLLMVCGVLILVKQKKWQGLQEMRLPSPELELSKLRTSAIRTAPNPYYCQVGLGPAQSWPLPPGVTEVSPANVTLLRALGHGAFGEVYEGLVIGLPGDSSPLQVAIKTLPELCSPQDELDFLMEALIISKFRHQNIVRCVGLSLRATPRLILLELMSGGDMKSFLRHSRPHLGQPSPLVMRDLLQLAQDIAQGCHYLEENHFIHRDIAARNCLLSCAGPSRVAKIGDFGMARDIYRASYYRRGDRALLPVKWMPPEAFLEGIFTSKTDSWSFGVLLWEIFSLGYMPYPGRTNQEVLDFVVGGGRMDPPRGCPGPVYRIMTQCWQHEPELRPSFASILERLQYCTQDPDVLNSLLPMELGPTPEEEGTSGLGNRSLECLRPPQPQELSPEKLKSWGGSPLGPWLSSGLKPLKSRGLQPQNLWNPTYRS
Sequence of Platelet-derived growth factor receptor alpha (Homo sapiens) (P16234 whole entry): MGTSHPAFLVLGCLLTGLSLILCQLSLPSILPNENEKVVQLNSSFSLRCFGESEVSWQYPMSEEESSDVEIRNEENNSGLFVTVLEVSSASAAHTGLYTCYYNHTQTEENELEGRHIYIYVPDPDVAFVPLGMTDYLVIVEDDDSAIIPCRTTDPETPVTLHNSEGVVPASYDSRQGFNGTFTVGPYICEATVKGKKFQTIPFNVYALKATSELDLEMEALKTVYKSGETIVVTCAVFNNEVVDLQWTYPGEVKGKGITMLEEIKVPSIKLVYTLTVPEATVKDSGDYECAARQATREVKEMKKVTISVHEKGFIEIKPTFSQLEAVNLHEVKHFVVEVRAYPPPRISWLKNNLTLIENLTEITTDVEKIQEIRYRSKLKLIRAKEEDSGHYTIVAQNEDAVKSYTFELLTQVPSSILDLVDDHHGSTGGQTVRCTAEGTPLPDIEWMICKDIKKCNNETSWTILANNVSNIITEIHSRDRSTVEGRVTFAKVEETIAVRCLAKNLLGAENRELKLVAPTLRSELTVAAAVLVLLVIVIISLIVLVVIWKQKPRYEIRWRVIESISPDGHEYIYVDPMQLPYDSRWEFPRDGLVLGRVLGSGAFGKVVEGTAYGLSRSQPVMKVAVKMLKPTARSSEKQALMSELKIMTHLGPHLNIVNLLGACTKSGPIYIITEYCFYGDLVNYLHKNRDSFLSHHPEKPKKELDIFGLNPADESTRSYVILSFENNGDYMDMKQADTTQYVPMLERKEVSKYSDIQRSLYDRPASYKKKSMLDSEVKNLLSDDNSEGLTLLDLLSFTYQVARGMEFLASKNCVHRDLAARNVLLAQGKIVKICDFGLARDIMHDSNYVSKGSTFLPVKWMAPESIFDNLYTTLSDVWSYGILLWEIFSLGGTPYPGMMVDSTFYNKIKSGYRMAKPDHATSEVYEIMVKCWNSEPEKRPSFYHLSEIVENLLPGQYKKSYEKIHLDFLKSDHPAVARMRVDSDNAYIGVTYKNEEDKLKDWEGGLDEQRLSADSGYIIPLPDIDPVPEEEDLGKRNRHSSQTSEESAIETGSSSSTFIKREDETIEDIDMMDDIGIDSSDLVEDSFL
Sequence of Tyrosine-protein kinase Lyn (Homo sapiens) (P07948 2-512 limits assumed): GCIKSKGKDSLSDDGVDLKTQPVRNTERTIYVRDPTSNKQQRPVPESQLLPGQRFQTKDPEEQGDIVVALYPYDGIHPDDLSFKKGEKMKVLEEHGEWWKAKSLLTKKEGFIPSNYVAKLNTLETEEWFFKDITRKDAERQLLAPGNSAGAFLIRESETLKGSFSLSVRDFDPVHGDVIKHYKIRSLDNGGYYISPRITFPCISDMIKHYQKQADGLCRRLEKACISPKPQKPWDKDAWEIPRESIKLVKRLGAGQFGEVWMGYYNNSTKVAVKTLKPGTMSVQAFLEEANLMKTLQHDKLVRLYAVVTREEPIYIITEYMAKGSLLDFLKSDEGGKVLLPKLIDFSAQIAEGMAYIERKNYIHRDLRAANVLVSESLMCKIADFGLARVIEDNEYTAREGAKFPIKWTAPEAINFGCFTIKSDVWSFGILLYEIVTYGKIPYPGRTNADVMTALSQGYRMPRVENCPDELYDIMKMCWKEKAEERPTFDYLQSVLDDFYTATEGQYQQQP

As to `CCOc1nccc2c1nc(-c1nonc1N)n2CC`, the inhibition (commonly the relative decrease from the control value, in per cent) in [1] is 2.99%; in test [2] it was 3.8%; in test [3], 6.05%; in test [4], 2.33%; in test [5] it was 4.84%; in test [6], 3.54%. In addition, the inhibition came to 6.08% in test [7]; 4.49% in test [8]; 11.2% in test [9]; 3.26% in [10]; 8.7% in test [11]; 11.7% in [12]. In addition, the inhibition turned out to be 19.1% in [13]; 1.89% in test [14]; 6.37% in test [15]; 10.8% in [16]; 9.83% in test [17]; 6.37% in test [18]. The figures for the inhibition in [19] and in [20] were 5.39% and 7.89%, respectively.

Regarding `CN1CCN(C(=O)c2ccc(NC(=O)Nc3ccc(N(C)c4ccnc(Nc5ccc(CS(C)(=O)=O)cc5)n4)cc3)cc2)CC1`, the inhibition turned out to be 10.7% in test [1]; 2.45% in [2]; 19.7% in [3]; 1.67% in test [4]; 18.1% in test [5]; 12.8% in [6]. Further, the inhibition in [7] is 52.3%; in [8], 45.6%; in test [9], 77.4%; in test [10] it was 5.5%; in [11] it was 38.9%; in test [12], 59.9%. The inhibition is 77.5% in test [13]; 7.23% in test [14]; 46.1% in test [15]; 67.2% in [16]; 85.5% in test [17]; 75.2% in test [18]. Besides, the inhibition in test [19] was 94.1%; in test [20], 60.3%.

As to `COC(=O)c1ccc2c(c1)C(=Cc1cc(Br)c(O)c(Br)c1)C(=O)N2`, the inhibition in test [1] was 34%; in test [2] it was 3.81%; in [3] it was 17.1%; in test [4], 2.84%; in test [5], 12.9%; in [6], 1.09%. Also, the inhibition was determined as 2.17% in test [7]; 2.4% in test [8]; 8.25% in [9]; 3% in test [10]; 8.06% in test [11]; 5.39% in test [12]. Besides, the inhibition in test [13] came out at 16.1%; in test [14], 2.33%; in test [15], 12.2%; in [16], 1.96%; in test [17], 3.91%; in test [18], 4.32%. The inhibition in [19] is 12.3%; in test [20], 1.55%.

Consider `N#Cc1c(NC(=O)c2ccccc2F)sc2c1CCCC2`, for which the inhibition is -0.82% in [1]; -0.87% in test [2]; 0.22% in test [3]; -0.31% in [4]; 0.82% in [5]; -1.5% in test [6]. Also, the inhibition was 0.64% in test [7]; 10.5% in test [8]; 4.86% in test [9]; 1.84% in [10]; 1.48% in test [11]; 1.47% in [12]. Further, the inhibition in [13] is 5.27%; in [14], 1.43%; in [15] it was 3.35%; in [16] it was 1.66%; in test [17], 4.03%; in [18], 2.72%. Besides, the inhibition was 3.24% in test [19] and 1.07% in [20].

As for `Nc1nccc(-c2c(-c3ccc(F)cc3)nn3cc(C(F)(F)F)ccc23)n1`, the inhibition in test [1] is 2.62%; in test [2] it was 1.67%; in [3] it was 2.06%; in [4], 1.33%; in test [5] it was 2.59%; in test [6] it was -0.89%. The inhibition was 0.12% in test [7]; 2.79% in test [8]; 0.01% in test [9]; -1.22% in [10]; -0.61% in test [11]; 5.02% in test [12]. Further, the inhibition is 5.93% in test [13]; 0.17% in test [14]; 0.96% in test [15]; -0.84% in test [16]; 1.89% in test [17]; 1.05% in [18]. The inhibition was determined as 1.99% in test [19] and 0.39% in test [20].

For the compound `Cc1cc(O)cc(C)c1/C=C/c1cncc(C(=O)N(C)C)c1`, the inhibition was found to be 3.38% in test [1]; 4.08% in [2]; 7.54% in [3]; 3.61% in test [4]; 6.35% in test [5]; 1.7% in [6]. Further, the inhibition in test [7] was found to be 8.23%; in test [8], 1.87%; in test [9], 10.9%; in test [10], 8.6%; in [11], 8.5%; in [12] it was 11.8%. The inhibition in test [13] came to 13.3%; in [14], 3.51%; in [15], 3.16%; in [16] it was 8.15%; in [17], 1.18%; in test [18], 1.47%. Also, the inhibition in test [19] came to 5.39%; in test [20], 5.76%.

Regarding `Oc1cccc(-c2nc(-c3ccccc3)[nH]c2-c2ccncc2)c1`, the inhibition in test [1] was determined as 7.05%; in [2] it was 9.9%; in test [3], 31.3%; in test [4], 6.99%; in test [5] it was 25.4%; in test [6] it was 1.35%. In addition, the inhibition came to 6.42% in [7]; 6.73% in [8]; 11.1% in test [9]; 4.05% in [10]; 8.69% in test [11]; 8.99% in test [12]. For the same compound, the inhibition in test [13] is 18.5%; in [14], 4%; in test [15], 13.2%; in test [16], 5.63%; in test [17] it was 5.18%; in [18] it was 2.42%. The inhibition was determined as 9.69% in test [19] and 5.66% in test [20].
